biological target: Muscarinic acetylcholine receptor M3 (Homo sapiens) (UniProt P20309); experiment: hM3 positive allosteric modulation, ACh fold-shift, SAR follow-up, selectivity assay for M4 PAM project, cell-based, analogs, calcium (AID 1929); conditions: hM3 cells, ACh CRC fold-shift, calcium mobilization; with ACh 0.1 µM; with compound at fixed dose
Sequence (P20309 whole entry, looked up): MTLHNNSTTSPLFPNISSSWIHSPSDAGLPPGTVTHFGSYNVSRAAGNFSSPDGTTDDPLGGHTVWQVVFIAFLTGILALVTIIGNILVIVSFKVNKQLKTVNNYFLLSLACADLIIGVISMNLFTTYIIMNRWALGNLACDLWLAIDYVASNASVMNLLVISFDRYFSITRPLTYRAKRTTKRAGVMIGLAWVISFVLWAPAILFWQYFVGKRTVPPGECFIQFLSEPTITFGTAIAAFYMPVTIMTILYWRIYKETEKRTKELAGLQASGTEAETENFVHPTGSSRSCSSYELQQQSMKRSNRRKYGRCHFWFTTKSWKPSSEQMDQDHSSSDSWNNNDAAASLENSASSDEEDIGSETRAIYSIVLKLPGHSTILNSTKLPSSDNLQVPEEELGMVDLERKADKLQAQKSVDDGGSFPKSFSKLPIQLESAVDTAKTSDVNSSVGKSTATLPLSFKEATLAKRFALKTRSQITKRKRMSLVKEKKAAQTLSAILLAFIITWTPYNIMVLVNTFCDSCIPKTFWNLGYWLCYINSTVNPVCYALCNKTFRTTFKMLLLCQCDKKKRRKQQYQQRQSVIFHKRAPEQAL

ACh response, % max, inactive:
Cc1cc(OCc2ccncc2)nc2sc(C(=O)NCc3cc(F)ccc3F)c(N)c12 96.3
Cc1cc(OCc2ccncc2)nc2sc(C(=O)NCc3cccc(F)c3F)c(N)c12 94.7
Cc1cc(OCCN2CCOCC2)nc2sc(C(=O)NC(C)(C)C)c(N)c12 96.8
COc1ccc(CNC(=O)c2sc3nc(OCc4ccncc4)cc(C)c3c2N)cc1 90.1

Reference: PubChem BioAssay AID1929 (Vanderbilt High Throughput Screening Facility, 2009)
